Data on 27 sequences can be found in publication PMC13541613, “GHT-SELEX demonstrates unexpectedly high intrinsic sequence specificity and complex DNA binding of many human transcription factors”.

Common to all, as to assay: HT-SELEX; 20 mM HEPES pH 7, 140 mM KCl, 5 mM NaCl, 1 mM K2HPO4, 2 mM MgSO4, 100 uM EGTA, ZnSO4, 0.1% Tween20; room temperature, 1 h; high values mean tight binding
Common to all, as to details: protein: ivt; tags: eGFP (N-terminal); dsDNA, one strand shown

One assay has as its target ZNF721 full-length (Homo sapiens, UniProt Q8TF20-2 1-923). The method in brief: (§1)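 The binding signal is a relative k-mer count in selected reads, and higher values mean tighter binding. To obtain these reads, bead-bound tagged transcription factor (full-length or DNA-binding-domain fragment, produced in HEK293 lysate or cell-free extract) was mixed with a randomized 40-base DNA library for 1 h at room temperature in low-stringency HEPES/KCl buffer with Tween20. Bound DNA was recovered by washing and heat elution, PCR-amplified through successive cycles and sequenced on Illumina (~3 million 60 bp reads per sample).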

Another assay concerns the target ZNF721 DBD1 (Homo sapiens, UniProt Q8TF20-2 29-461). The method in brief:
as §1

A further assay has as its target ZNF721 DBD2 (Homo sapiens, UniProt Q8TF20-2 395-923). The method in brief:
as §1

Chain of ZNF721 DBD1 (Q8TF20 17-449): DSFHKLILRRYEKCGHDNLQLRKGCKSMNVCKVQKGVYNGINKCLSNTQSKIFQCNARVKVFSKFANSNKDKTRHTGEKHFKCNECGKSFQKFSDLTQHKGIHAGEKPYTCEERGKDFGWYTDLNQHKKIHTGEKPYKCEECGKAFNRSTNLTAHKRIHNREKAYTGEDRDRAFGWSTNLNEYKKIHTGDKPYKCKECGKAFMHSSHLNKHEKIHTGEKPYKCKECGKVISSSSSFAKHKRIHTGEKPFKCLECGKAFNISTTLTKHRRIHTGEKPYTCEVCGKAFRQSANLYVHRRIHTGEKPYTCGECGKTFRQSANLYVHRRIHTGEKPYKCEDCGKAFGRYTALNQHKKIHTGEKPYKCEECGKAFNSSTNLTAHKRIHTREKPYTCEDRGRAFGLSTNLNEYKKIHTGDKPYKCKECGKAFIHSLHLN
Chain of ZNF721 DBD2 (Q8TF20 383-911): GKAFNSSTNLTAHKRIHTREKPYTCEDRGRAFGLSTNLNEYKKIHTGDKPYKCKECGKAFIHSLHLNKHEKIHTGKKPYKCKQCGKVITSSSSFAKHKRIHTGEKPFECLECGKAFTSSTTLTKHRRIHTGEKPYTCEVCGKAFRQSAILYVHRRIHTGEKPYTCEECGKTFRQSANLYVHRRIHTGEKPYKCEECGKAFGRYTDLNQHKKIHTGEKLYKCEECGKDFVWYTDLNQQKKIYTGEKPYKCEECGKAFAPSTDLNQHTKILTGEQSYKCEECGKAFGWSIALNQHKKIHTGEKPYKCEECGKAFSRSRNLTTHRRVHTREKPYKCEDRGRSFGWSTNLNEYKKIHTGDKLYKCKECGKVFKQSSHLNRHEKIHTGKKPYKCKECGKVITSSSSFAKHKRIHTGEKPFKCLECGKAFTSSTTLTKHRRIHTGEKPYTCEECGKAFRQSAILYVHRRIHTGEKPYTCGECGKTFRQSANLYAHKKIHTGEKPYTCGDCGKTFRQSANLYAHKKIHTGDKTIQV
Chain of ZNF721 full-length (Q8TF20 other isoform, or with tags, fused parts or gaps): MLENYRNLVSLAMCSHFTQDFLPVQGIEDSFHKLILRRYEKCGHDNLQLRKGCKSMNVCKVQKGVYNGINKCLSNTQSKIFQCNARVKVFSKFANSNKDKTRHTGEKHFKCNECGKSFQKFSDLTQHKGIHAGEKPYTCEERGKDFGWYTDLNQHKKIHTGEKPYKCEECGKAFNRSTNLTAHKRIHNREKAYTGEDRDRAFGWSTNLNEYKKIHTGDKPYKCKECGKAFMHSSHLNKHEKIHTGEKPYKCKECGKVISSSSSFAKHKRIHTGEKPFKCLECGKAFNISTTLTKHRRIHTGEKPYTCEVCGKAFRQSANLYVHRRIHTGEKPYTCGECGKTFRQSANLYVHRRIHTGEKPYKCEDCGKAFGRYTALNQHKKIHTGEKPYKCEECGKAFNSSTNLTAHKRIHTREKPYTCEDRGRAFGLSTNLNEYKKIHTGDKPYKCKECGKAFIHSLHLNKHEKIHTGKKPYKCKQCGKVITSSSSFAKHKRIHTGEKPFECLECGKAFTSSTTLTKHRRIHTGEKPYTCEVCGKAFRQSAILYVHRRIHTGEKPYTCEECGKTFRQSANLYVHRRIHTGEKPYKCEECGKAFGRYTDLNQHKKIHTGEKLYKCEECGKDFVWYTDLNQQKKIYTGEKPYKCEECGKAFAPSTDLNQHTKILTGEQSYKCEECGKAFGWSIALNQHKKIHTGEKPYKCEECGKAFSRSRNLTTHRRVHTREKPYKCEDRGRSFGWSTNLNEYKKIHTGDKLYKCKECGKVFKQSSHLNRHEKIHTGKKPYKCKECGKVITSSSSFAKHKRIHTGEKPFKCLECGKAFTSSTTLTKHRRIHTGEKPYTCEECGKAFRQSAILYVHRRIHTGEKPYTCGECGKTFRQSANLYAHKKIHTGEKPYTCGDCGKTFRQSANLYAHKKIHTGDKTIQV

Take CATCCCCCCC: the binding signal stood at 0.123 relative 10-mer count in the assay with ZNF721 full-length, 0.00463 relative 10-mer count with ZNF721 DBD1 and 0.00635 relative 10-mer count with ZNF721 DBD2.

Consider GTGGGGGGGA, for which the binding signal with ZNF721 full-length was 0.145 relative 10-mer count; with ZNF721 DBD1 it was 0.00587 relative 10-mer count; in the assay with ZNF721 DBD2, 0.00348 relative 10-mer count.

As for CCTCCGCCCC, the binding signal with ZNF721 full-length was determined as 0.161 relative 10-mer count; with ZNF721 DBD1, 0.00789 relative 10-mer count; with ZNF721 DBD2 it was 0.003 relative 10-mer count.

CCCTCCCCGC: the values for the binding signal with ZNF721 full-length, with ZNF721 DBD1 and with ZNF721 DBD2 were 0.139 relative 10-mer count, 0.00555 relative 10-mer count and 0.00995 relative 10-mer count, respectively.

As to CCCCACCACA, the binding signal was determined as 0.148 relative 10-mer count with ZNF721 full-length, 0.00505 relative 10-mer count with ZNF721 DBD1 and 0.00527 relative 10-mer count in the assay with ZNF721 DBD2.

On to CCAAAAAACA, for which the figures for the binding signal with ZNF721 full-length, with ZNF721 DBD1 and in the assay with ZNF721 DBD2 were 0.16 relative 10-mer count, 0.00174 relative 10-mer count and 0.185 relative 10-mer count, respectively.

For the sequence CGCCCCACCA, the binding signal was 0.117 relative 10-mer count with ZNF721 full-length, 0.00362 relative 10-mer count in the assay with ZNF721 DBD1 and 0.00312 relative 10-mer count with ZNF721 DBD2.

Take AAGAAAAAAG: the values for the binding signal in the assay with ZNF721 full-length, with ZNF721 DBD1 and in the assay with ZNF721 DBD2 were 0.166 relative 10-mer count, 0.0407 relative 10-mer count and 0.0319 relative 10-mer count, respectively.

GCGTACCCTA: the binding signal with ZNF721 full-length was 0.111 relative 10-mer count; in the assay with ZNF721 DBD1, 0.0263 relative 10-mer count; with ZNF721 DBD2 it was 0.0775 relative 10-mer count.

Consider AAAAAGCAGA, for which the values for the binding signal in the assay with ZNF721 full-length, with ZNF721 DBD1 and with ZNF721 DBD2 were 0.107 relative 10-mer count, 0.00183 relative 10-mer count and 0.0852 relative 10-mer count, respectively.

As for CAAAAAAAAC, the binding signal with ZNF721 full-length came to 0.123 relative 10-mer count; with ZNF721 DBD1, 0.00243 relative 10-mer count; with ZNF721 DBD2 it was 0.0838 relative 10-mer count.

For AGGTGGGGGG, the binding signal with ZNF721 full-length was 0.157 relative 10-mer count; in the assay with ZNF721 DBD1, 0.0067 relative 10-mer count; with ZNF721 DBD2, 0.00527 relative 10-mer count.

Turning to CAAAAAAAAG, the results for the binding signal in the assay with ZNF721 full-length, with ZNF721 DBD1 and in the assay with ZNF721 DBD2 were 0.269 relative 10-mer count, 0.0321 relative 10-mer count and 0.108 relative 10-mer count, respectively.

As to AAAAACAGTA, the binding signal with ZNF721 full-length is 0.176 relative 10-mer count; with ZNF721 DBD1, 0.00119 relative 10-mer count; with ZNF721 DBD2, 0.212 relative 10-mer count.

Consider ACCCACACCC, for which the binding signal in the assay with ZNF721 full-length worked out at 0.108 relative 10-mer count; with ZNF721 DBD1, 0.00527 relative 10-mer count; in the assay with ZNF721 DBD2, 0.00527 relative 10-mer count.

As to CCCATCCCCC, the results for the binding signal with ZNF721 full-length, in the assay with ZNF721 DBD1 and with ZNF721 DBD2 were 0.185 relative 10-mer count, 0.00716 relative 10-mer count and 0.00312 relative 10-mer count, respectively.

In the case of AAGCAGCATA, the binding signal with ZNF721 full-length is 0.179 relative 10-mer count; with ZNF721 DBD1 it was 0.00216 relative 10-mer count; in the assay with ZNF721 DBD2 it was 0.199 relative 10-mer count.

For CACTTCATAC, the binding signal in the assay with ZNF721 full-length was 0.747 relative 10-mer count; in the assay with ZNF721 DBD1 it was 1 relative 10-mer count; with ZNF721 DBD2 it was 0.00144 relative 10-mer count.

On to AAAAACAAGC, for which the binding signal came out at 0.123 relative 10-mer count with ZNF721 full-length, 0.0116 relative 10-mer count with ZNF721 DBD1 and 0.0483 relative 10-mer count with ZNF721 DBD2.

As for CAGCGTCTCC, the binding signal with ZNF721 full-length is 0.299 relative 10-mer count; in the assay with ZNF721 DBD1, 0.00174 relative 10-mer count; with ZNF721 DBD2, 0.722 relative 10-mer count.

With CAACCCACCC, the binding signal stood at 0.171 relative 10-mer count with ZNF721 full-length, 0.00532 relative 10-mer count with ZNF721 DBD1 and 0.00623 relative 10-mer count with ZNF721 DBD2.

In the case of AACCACCCCC, the binding signal with ZNF721 full-length came to 0.106 relative 10-mer count; with ZNF721 DBD1 it was 0.00303 relative 10-mer count; with ZNF721 DBD2 it was 0.00276 relative 10-mer count.

In the case of GGGGGGGGGA, the binding signal came out at 0.116 relative 10-mer count with ZNF721 full-length, 0.00486 relative 10-mer count with ZNF721 DBD1 and 0.00192 relative 10-mer count with ZNF721 DBD2.

For the sequence CCCCACCCCA, the figures for the binding signal with ZNF721 full-length, with ZNF721 DBD1 and with ZNF721 DBD2 were 0.297 relative 10-mer count, 0.0112 relative 10-mer count and 0.00288 relative 10-mer count, respectively.

On to CCGCCCCGCC, for which the values for the binding signal with ZNF721 full-length, with ZNF721 DBD1 and in the assay with ZNF721 DBD2 were 0.156 relative 10-mer count, 0.00592 relative 10-mer count and 0.00216 relative 10-mer count, respectively.

Turning to CACCAACCCC, the binding signal was 0.123 relative 10-mer count in the assay with ZNF721 full-length, 0.00404 relative 10-mer count with ZNF721 DBD1 and 0.00407 relative 10-mer count with ZNF721 DBD2.

Turning to AAAAAGCGTA, the figures for the binding signal in the assay with ZNF721 full-length, with ZNF721 DBD1 and with ZNF721 DBD2 were 0.178 relative 10-mer count, 0.0453 relative 10-mer count and 0.0266 relative 10-mer count, respectively.
